{"source": "PubChem BioAssay (NCATS)", "note": "Results filed as inconclusive are left out. Values without a mark were called inactive. Activity calls are given as the source filed them. The call rests on the fitted dose curve; in most records, active means well fitted cell-killing curve with a large enough effect; inconclusive means small, poorly fitted or top-dose-only effect, or effect the other way; inactive means no such curve, though single readings can be large or run the other way. Potency means the concentration at half of the fitted maximal effect."}
{"test": "Quantitative High-Throughput drug screen in 47 multiple myeloma cell lines against the NCATS MIPE library collection: RPMI8226_ATCC cell viability assay (AID 1919871); further: nearly all actives have a fitted effect of over 30% in size", "details": "RPMI8226 myeloma viability, CellTiter-Glo ATP luminescence, 48 h; series mostly up to 45.8 µM; viability (% of control): at the top concentration", "in_short": "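Plated at 500 cells per well, myeloma lines received MIPE 4.0 compounds by pin tool. Following 48 h culture at 37 °C, CellTiter-Glo luminescence gave viability relative to DMSO and media-only controls.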"}
{"compound": "CC(C)(O)c1cc2nc(-c3cnc(N)nc3)nc(N3CCOCC3)c2s1", "Potency": "0.0469 µM (active)"}
{"compound": "CN[C@H]1CCc2cc(OC)c(OC)c(OC)c2-c2ccc(OC)c(=O)cc21", "Potency": "0.0083 µM (active)"}
{"compound": "O=C(C=Cc1c(C(=O)O)[nH]c2cc(Cl)cc(Cl)c12)Nc1ccccc1", "viability (% of control)": "111%"}
{"compound": "CN1CC[C@@H](c2c(O)cc(O)c3c(=O)cc(-c4ccccc4Cl)oc23)[C@@H](O)C1", "Potency": "0.235 µM (active)"}
{"compound": "COc1cccc(Nc2c(C(N)=O)cnc3c(C)cc(S(=O)(=O)c4cccc(C(=O)N(C)C)c4)cc23)c1", "viability (% of control)": "110% [at 23.2 µM]"}
{"compound": "CC(C)[C@H](C(=O)Nc1ccc(C(=O)NO)cc1)c1ccccc1", "Potency": "1.32 µM (active)"}
{"compound": "CN(C)c1nc(Cc2ccc(NC(=O)c3ccc4ccccc4c3)cc2)nc(Cl)c1CC(=O)O", "viability (% of control)": "107%"}
{"compound": "Cc1ccc(CN2CCNCC2)cc1NC(=O)CNc1ccc(F)c(F)c1", "viability (% of control)": "102%"}
{"compound": "CCC1=C[C@@H]2CN(C1)Cc1c([nH]c3ccccc13)[C@@](C(=O)OC)(c1cc3c(cc1OC)N(C)[C@@H]1[C@@](O)(C(=O)OC)[C@H](OC(C)=O)[C@]4(CC)C=CCN5CC[C@]31[C@@H]54)C2", "Potency": "0.118 µM (active)"}
{"compound": "COC(=O)Nc1nc2ccc(C(=O)c3ccc(F)cc3)cc2[nH]1", "Potency": "1.87 µM (active)"}
{"compound": "O=C(CCCCCCC(=O)Nc1ccc([C@H]2O[C@@H](CSc3nc(-c4ccccc4)c(-c4ccccc4)o3)C[C@@H](c3ccc(CO)cc3)O2)cc1)NO", "Potency": "18.7 µM (active)"}
{"compound": "CC(=O)Nc1sc2c(c1-c1nc3ccccc3s1)CNC2", "Potency": "14.8 µM (active)"}
{"compound": "COc1cc2ncn(-c3cc(OCc4ccccc4C(F)(F)F)c(C(N)=O)s3)c2cc1OC", "Potency": "5.26 µM (active)"}
{"compound": "CCCCCN(CCC12CC3CC(CC(C3)C1)C2)C(=O)NCCCc1ccncc1", "Potency": "20.9 µM (active)"}
{"compound": "Cc1c(Cn2c(C)nc3c(C(=O)O)cc(N4CCOCC4)cc32)cccc1C(F)(F)F", "viability (% of control)": "109%"}
{"compound": "CS(=O)(=O)c1ccc(-c2cnc(N)c(C(=O)Nc3ccccc3)n2)cc1", "viability (% of control)": "109%"}
{"compound": "COc1cc(C(=O)NS(=O)(=O)c2ccccc2C)ccc1Cc1cn(C)c2ccc(NC(=O)OC3CCCC3)cc12", "Potency": "20.9 µM (active)"}
{"compound": "COC(=O)Nc1ccc(-c2nc(N3CCOCC3)c3cnn(C4CCN(Cc5cccnc5)CC4)c3n2)cc1", "Potency": "0.0118 µM (active)"}
{"compound": "COc1ccc2c(OCc3nnc4ccc(-c5ccccc5)nn34)ccnc2c1", "viability (% of control)": "99.9%"}
{"compound": "CCCn1c(=O)c2[nH]c(-c3cnn(Cc4cccc(C(F)(F)F)c4)c3)nc2n(CC)c1=O", "Potency": "7.43 µM (active)"}
